Measurements reported in PubChem BioAssay (EPA / NIEHS).
“And” between values parts separate entries of the source, which are not always exact repeats. Equal entries are not always repeated. Results filed as inconclusive are left out. A structure can be active in one record and inactive in another. The source made the active and inactive calls. How the source made its calls, unless noted: active means hit-call score of the fitted dose curve at least 0.9, where 1 is the maximum; inactive means score below 0.9.

Legend:
[1] = target: Glucocorticoid receptor (Homo sapiens) (UniProt P04150); experiment: ATG_GR_TRANS: Attagene TRANS-FACTORIAL HepG2 Assay for human Glucocorticoid Receptor (GR) (AID 2282978; active means hit-call score of the fitted dose curve at least 0.9, where 1 is the maximum;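 further: activators score as hits since higher reporter transcript over DMSO is fitted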); conditions: HepG2 Attagene TRANS GR reporter, mRNA transcription
Glucocorticoid receptor (Homo sapiens), sequence (P04150 whole entry, looked up, the tested form may be a part): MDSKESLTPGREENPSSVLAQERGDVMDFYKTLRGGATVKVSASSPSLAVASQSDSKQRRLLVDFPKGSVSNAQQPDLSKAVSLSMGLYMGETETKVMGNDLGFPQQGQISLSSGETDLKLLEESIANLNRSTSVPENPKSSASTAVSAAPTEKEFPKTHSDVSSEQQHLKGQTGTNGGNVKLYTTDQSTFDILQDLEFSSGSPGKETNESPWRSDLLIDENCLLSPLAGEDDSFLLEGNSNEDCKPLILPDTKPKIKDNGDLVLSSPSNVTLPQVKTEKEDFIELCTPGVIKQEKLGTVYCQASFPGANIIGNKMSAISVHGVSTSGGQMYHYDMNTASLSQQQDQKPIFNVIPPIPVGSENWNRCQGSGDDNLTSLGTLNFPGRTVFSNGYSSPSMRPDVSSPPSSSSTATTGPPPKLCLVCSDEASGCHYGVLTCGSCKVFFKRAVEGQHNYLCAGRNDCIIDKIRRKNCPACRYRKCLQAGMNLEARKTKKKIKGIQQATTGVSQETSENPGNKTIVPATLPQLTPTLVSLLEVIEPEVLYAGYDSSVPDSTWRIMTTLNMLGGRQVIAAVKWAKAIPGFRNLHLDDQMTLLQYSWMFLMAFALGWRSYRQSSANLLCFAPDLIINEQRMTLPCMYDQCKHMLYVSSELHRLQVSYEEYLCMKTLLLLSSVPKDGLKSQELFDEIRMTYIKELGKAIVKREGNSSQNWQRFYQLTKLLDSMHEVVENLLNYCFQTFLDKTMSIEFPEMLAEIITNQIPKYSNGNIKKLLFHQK
Summary of the method: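 HepG2 cells transiently transfected with multiplexed reporter units in which chimeric NR-GAL4 proteins drive GAL4-UAS reporters; 24 h compound exposure. Reporter mRNA measured by RT-PCR, 6-FAM labelling, HpaI digestion and capillary electrophoresis; gain-of-signal fitted versus DMSO.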

[2] = target: Oxysterols receptor LXR-alpha (Homo sapiens) (UniProt Q13133); experiment: ATG_LXRa_TRANS: Attagene TRANS-FACTORIAL HepG2 Assay for human Liver X Receptor alpha (LXRa) (AID 2282980; active means hit-call score of the fitted dose curve at least 0.9, where 1 is the maximum); conditions: HepG2 Attagene TRANS reporter, LXRa transactivation
Oxysterols receptor LXR-alpha (Homo sapiens), sequence (Q13133 whole entry, looked up, the tested form may be a part): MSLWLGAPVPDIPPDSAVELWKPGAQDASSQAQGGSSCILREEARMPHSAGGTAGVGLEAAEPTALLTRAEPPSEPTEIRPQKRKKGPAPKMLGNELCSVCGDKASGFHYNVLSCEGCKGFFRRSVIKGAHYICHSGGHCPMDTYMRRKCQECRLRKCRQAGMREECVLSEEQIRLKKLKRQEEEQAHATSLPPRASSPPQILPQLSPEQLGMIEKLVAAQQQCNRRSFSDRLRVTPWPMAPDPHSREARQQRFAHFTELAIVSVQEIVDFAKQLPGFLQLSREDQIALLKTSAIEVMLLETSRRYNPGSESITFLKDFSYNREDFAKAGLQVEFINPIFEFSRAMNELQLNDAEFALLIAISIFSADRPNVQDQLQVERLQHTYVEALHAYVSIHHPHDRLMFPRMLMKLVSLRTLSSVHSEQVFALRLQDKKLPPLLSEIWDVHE
Summary of the method: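 Chemical-induced reporter mRNA measured by RT-PCR with fluorescent labelling and capillary electrophoresis after 24 h dosing of transiently transfected HepG2 cells expressing exogenous NR-Gal4 chimeras; increases scored against DMSO baseline.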

[3] = target: Oxysterols receptor LXR-beta (Homo sapiens) (UniProt P55055); experiment: ATG_LXRb_TRANS: Attagene TRANS-FACTORIAL HepG2 Assay for human Liver X Receptor beta (LXRb) (AID 2282981; active means hit-call score of the fitted dose curve at least 0.9, where 1 is the maximum); conditions: HepG2 Attagene TRANS GAL4-LXRb reporter, mRNA
Oxysterols receptor LXR-beta (Homo sapiens), sequence (P55055 whole entry, looked up, the tested form may be a part): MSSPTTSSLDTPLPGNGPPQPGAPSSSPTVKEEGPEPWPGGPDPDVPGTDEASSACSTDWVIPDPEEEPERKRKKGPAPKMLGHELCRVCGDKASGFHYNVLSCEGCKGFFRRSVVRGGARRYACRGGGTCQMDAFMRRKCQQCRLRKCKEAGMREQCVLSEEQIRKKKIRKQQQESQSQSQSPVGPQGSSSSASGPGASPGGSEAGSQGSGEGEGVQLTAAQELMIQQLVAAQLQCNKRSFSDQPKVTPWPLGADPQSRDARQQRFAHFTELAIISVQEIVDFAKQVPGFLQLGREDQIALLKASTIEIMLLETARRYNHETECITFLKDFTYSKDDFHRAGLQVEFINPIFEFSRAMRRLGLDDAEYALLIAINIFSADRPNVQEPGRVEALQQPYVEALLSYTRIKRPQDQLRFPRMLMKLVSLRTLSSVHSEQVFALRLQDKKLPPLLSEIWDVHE
Summary of the method: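 After 24 h of chemical treatment, transfected HepG2 cells yield total RNA; reporter cDNA is PCR-amplified, FAM-labelled, HpaI-cut and run on capillary electrophoresis. Signal reflects chimeric LXRb-Gal4 activity on GAL4-UAS reporters.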

[4] = target: Transcriptional activator Myb (Homo sapiens) (UniProt P10242); experiment: ATG_Myb_CIS: Attagene CIS-FACTORIAL HepG2 Assay for human Myeloblastosis (Myb) Proto-Oncogene Transcription Factor (AID 2282986); conditions: HepG2 Attagene CIS-FACTORIAL Myb reporter transcription; actives raise or lower the signal
Transcriptional activator Myb (Homo sapiens), sequence (P10242 whole entry, looked up): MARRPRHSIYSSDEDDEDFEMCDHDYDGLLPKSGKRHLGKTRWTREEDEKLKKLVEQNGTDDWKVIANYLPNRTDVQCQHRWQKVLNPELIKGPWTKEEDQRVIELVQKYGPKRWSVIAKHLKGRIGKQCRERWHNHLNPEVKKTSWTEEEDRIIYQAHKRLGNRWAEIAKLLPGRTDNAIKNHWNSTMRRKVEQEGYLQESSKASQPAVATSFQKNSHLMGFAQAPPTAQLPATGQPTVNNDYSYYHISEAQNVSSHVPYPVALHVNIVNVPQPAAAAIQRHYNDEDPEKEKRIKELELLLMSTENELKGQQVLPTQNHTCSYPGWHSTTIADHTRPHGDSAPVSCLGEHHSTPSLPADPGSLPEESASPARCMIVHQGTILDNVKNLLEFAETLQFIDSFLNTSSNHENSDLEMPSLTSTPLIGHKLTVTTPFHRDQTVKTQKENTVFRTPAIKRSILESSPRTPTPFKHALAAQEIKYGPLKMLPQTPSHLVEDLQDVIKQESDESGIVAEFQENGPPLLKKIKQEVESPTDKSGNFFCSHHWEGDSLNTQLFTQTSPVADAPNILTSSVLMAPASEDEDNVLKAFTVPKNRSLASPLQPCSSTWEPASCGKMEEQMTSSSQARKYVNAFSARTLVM
Summary of the method: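 HepG2 cells were transiently transfected with cis-regulated multiple reporter transcription units reflecting endogenous Myb activity, then exposed to compound for 24 hours. Reporter mRNA was measured by RT-PCR with capillary electrophoresis; bidirectional fitting versus DMSO baseline.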

[5] = target: Nuclear respiratory factor 1 (Homo sapiens) (UniProt Q16656); experiment: ATG_NRF1_CIS: Attagene CIS-FACTORIAL HepG2 Assay for human Nuclear Respiratory Factor 1 (NRF1) Orphan Gene (AID 2282987); conditions: HepG2 NRF1 cis-element reporter, Attagene multiplex; actives raise or lower the signal
Nuclear respiratory factor 1 (Homo sapiens), sequence (Q16656 whole entry, looked up): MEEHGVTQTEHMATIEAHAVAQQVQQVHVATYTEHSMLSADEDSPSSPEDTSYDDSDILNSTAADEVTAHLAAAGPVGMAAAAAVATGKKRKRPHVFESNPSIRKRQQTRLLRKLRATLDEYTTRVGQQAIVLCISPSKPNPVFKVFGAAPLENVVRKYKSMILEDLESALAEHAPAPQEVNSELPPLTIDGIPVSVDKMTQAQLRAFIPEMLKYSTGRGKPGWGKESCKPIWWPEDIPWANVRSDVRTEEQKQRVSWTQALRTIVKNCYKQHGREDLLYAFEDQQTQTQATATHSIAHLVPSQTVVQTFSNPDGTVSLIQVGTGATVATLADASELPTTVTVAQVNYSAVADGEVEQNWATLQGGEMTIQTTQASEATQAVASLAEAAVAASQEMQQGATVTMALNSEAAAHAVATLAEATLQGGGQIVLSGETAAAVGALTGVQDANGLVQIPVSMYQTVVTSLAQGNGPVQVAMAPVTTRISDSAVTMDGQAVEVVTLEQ
Summary of the method: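 HepG2 cells transiently transfected with multiple reporter transcription units under cis-regulatory promoter control, so endogenous transcription-factor activity is read. After 24 h compound exposure, reporter mRNA quantified by RT-PCR, fluorescent labelling, HpaI digestion and capillary electrophoresis; bidirectional fitting versus DMSO.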

[6] = ATG_NFI_CIS: Attagene CIS-FACTORIAL HepG2 Assay for human Nuclear Factor I (NFI) (AID 2282989); conditions: HepG2 cis-regulatory reporter, NFI response element transcription; actives raise or lower the signal
Summary of the method: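 Multiplexed cis-reporter system in human HepG2 cells reports native TF activity as reporter mRNA induction 24 h post-dose. Fragments labelled with 6-FAM, HpaI-digested and resolved by capillary electrophoresis; activity fitted both directions versus DMSO.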

[7] = target: Myc proto-oncogene protein (Homo sapiens) (UniProt P01106); experiment: ATG_Myc_CIS: Attagene CIS-FACTORIAL HepG2 Assay for human Myelocytomatosis (Myc) Proto-Oncogene Transcription Factor (AID 2282990); conditions: HepG2, Attagene cis-reporter transcription factor activity; actives raise or lower the signal
Myc proto-oncogene protein (Homo sapiens), sequence (P01106 whole entry, looked up, the tested form may be a part): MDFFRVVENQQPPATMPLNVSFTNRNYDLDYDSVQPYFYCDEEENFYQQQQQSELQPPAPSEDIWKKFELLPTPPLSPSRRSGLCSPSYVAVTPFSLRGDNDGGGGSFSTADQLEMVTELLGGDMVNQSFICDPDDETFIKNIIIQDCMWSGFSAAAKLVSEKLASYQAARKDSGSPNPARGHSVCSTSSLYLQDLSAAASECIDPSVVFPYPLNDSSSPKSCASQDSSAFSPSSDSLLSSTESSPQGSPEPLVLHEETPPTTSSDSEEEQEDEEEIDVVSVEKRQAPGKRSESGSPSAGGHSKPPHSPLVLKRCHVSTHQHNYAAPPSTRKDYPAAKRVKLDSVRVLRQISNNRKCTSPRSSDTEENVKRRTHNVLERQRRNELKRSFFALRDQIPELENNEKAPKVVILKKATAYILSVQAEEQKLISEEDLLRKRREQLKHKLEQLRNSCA
Summary of the method: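 After 24 h chemical treatment of HepG2 cells carrying multiplexed cis-regulated reporter constructs, reporter transcripts quantified by RT-PCR and capillary electrophoresis of fluorescent fragments. Gain or loss fitted against DMSO baseline.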

[8] = ATG_NF_kB_CIS: Attagene CIS-FACTORIAL HepG2 Assay for human Nuclear Factor Kappa B (NF-kB) (AID 2282991); conditions: HepG2 Attagene cis-factorial NF-kB reporter mRNA; actives raise or lower the signal
Summary of the method: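 HepG2 cells transiently transfected with multiplexed cis-element reporter units measuring endogenous transcription factor activity; reporter mRNA read 24 h after dosing by RT-PCR, fluorescent labelling, HpaI digestion and capillary electrophoresis. Bidirectional fit against DMSO baseline.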

[9] = target: Cellular tumor antigen p53 (Homo sapiens) (UniProt P04637); experiment: ATG_p53_CIS: Attagene CIS-FACTORIAL HepG2 Assay for human p53 Transcription Factor (AID 2282994); conditions: HepG2 p53 cis-element reporter, Attagene mRNA; actives raise or lower the signal
Cellular tumor antigen p53 (Homo sapiens), sequence (P04637 whole entry, looked up, the tested form may be a part): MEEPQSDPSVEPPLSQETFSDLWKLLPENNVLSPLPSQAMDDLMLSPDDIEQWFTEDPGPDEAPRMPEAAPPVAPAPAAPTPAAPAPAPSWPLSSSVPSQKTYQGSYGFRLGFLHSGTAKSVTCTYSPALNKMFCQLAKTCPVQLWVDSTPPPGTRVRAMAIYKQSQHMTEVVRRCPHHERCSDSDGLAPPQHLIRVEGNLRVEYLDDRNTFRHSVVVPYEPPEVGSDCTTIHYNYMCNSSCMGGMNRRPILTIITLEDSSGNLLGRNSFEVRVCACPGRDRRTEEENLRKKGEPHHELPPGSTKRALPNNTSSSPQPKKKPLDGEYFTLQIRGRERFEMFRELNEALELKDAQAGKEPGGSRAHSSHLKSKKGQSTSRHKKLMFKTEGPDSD
Summary of the method: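 Steps: transfect HepG2 with multiplexed cis reporter constructs; dose chemicals 24 h; extract RNA, reverse-transcribe, PCR-amplify reporter sequences; FAM-label, HpaI-digest, resolve fragments by CE. Activity fitted both directions relative to DMSO.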

[10] = BSK_3C_TissueFactor: BioMAP Diversity Plus: 3C Assay for Tissue Factor Biomarker Activity (AID 2282997); conditions: BioMAP 3C HUVEC, tissue factor biomarker readout; actives raise or lower the signal
Summary of the method: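 Tissue factor on primary human umbilical vein endothelium was read by ELISA 24 h after dosing, gain or loss relative to DMSO. Cytotoxicity ran alongside via SRB (0.1%, TCA-fixed, 560 nm).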

[11] = BSK_3C_uPAR: BioMAP Diversity Plus: 3C Assay for Urokinase-type plasminogen activator receptor (uPAR) Biomarker Activity (AID 2282998); conditions: BioMAP 3C HUVEC, uPAR biomarker ELISA; actives raise or lower the signal
Summary of the method: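 Values derive from bidirectional curve fitting relative to DMSO, which served as baseline of activity. uPAR was measured by ELISA in human umbilical vein endothelial primary cultures 24 h after compound addition.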

[12] = BSK_3C_VCAM1: BioMAP Diversity Plus: 3C Assay for Vascular cell adhesion molecule 1 (VCAM1) Biomarker Activity (AID 2282999); conditions: BioMAP 3C HUVEC, VCAM1 ELISA, cytokine-stimulated; actives raise or lower the signal
Summary of the method: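 Activity fitted in both directions relative to DMSO, with ELISA measurement of the surface marker on primary HUVEC (3C) at 24 h post-treatment; parallel SRB staining (0.1% SRB, TCA-fixed, 560 nm) flagged overt cytotoxicity.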

[13] = target: Bile acid receptor (Homo sapiens) (UniProt Q96RI1); experiment: ATG_FXR_TRANS: Attagene TRANS-FACTORIAL HepG2 Assay for Farnesoid X Receptor (FXR) (AID 2282979; active means hit-call score of the fitted dose curve at least 0.9, where 1 is the maximum;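 further: hits raise reporter mRNA above DMSO so AC50 marks FXR activation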); conditions: HepG2 Attagene TRANS FXR-GAL4 reporter transcription
Bile acid receptor (Homo sapiens), sequence (Q96RI1 whole entry, looked up, the tested form may be a part): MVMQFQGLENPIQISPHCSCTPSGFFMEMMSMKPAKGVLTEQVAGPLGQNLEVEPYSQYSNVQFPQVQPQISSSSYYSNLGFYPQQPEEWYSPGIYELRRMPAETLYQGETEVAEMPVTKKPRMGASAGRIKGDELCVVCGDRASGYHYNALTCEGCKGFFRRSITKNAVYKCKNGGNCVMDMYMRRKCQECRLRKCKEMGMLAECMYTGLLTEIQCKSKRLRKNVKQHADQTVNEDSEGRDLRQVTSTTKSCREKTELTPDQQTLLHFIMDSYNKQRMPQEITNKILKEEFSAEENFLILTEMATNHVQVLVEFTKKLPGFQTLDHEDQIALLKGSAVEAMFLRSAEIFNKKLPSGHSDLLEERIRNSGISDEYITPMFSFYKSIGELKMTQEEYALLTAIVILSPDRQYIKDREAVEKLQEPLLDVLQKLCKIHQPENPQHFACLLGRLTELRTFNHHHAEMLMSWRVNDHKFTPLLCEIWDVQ
Summary of the method: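 Reporter transcripts from transfected HepG2 cells were measured 24 h after dosing, using RT-PCR with capillary electrophoresis of 6-FAM-labelled fragments. The read-out reflects activity of exogenous FXR-Gal4 chimera on GAL4-UAS units, with induction relative to DMSO.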

[14] = target: Hepatocyte nuclear factor 4-alpha (Homo sapiens) (UniProt P41235); experiment: ATG_HNF4a_TRANS: Attagene TRANS-FACTORIAL HepG2 Assay for human Hepatocyte Nuclear Factor 4 alpha (HNF4a) (AID 2282982; active means hit-call score of the fitted dose curve at least 0.9, where 1 is the maximum); conditions: HepG2 HNF4a transactivation reporter, mRNA readout
Summary of the method: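 Multiplexed reporter assay: transfected HepG2, 24 h exposure, total RNA → oligo(dT) RT → PCR → 6-FAM extension → HpaI digest → CE fluorescence. DMSO = negative control.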

[15] = ATG_M_06_TRANS: Attagene TRANS-FACTORIAL HepG2 Assay for M06 Transcription Factor (Internal Marker) (AID 2282983; active means hit-call score of the fitted dose curve at least 0.9, where 1 is the maximum;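 further: reporter transcript level by RT-PCR then capillary electrophoresis fluorescence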); conditions: HepG2 Attagene TRANS M06 internal marker reporter
Summary of the method: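 Background-control reporter readout: after 24 h chemical exposure of transiently transfected HepG2 (GAL4-UAS reporter units), mRNA quantified by RT-PCR with fluorescent labeling and capillary electrophoresis. Gain-of-signal fitting against DMSO baseline.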

[16] = ATG_M_32_TRANS: Attagene TRANS-FACTORIAL HepG2 Assay for M32 Transcription Factor (Internal Marker) (AID 2282984; active means hit-call score of the fitted dose curve at least 0.9, where 1 is the maximum;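 further: transcript level of a background control reporter unit measured by RT-PCR and capillary electrophoresis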); conditions: HepG2 Attagene TRANS M32 internal marker reporter
Summary of the method: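 Cell-based TRANS-format assay in HepG2: exogenous chimeric GAL4 reporter units transiently expressed, compounds applied 24 h. Reporter mRNA detected by RT-PCR plus capillary electrophoresis; this readout is an internal background marker.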

[17] = target: Nuclear receptor subfamily 4 group A member 2 (Homo sapiens) (UniProt P43354); experiment: ATG_NURR1_TRANS: Attagene TRANS-FACTORIAL HepG2 Assay for human Nuclear Receptor Related Protein 1 (NURR1) (AID 2282985; active means hit-call score of the fitted dose curve at least 0.9, where 1 is the maximum); conditions: HepG2 Attagene TRANS reporter, mRNA readout
Nuclear receptor subfamily 4 group A member 2 (Homo sapiens), sequence (P43354 whole entry, looked up, the tested form may be a part): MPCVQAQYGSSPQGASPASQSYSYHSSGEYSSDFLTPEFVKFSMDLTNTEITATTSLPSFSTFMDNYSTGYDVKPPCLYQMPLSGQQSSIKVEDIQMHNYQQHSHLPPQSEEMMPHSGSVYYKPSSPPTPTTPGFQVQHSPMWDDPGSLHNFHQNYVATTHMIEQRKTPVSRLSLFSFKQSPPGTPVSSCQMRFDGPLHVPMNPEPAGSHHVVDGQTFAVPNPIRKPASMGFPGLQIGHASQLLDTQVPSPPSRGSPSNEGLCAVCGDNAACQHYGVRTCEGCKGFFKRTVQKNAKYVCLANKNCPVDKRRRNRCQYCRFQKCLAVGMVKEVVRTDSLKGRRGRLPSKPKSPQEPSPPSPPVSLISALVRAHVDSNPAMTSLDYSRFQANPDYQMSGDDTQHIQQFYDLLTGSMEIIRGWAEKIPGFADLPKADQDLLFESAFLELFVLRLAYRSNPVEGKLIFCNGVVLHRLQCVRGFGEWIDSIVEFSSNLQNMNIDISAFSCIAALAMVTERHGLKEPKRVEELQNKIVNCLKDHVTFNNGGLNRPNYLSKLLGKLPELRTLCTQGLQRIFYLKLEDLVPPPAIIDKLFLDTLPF
Summary of the method: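 Measures transcriptional activation by an exogenous NR-Gal4 chimera in transfected HepG2 liver cells. After 24 h, reporter RNA is reverse-transcribed, amplified and resolved by capillary electrophoresis; DMSO defines baseline.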

[18] = target: Estrogen-related receptor gamma (Homo sapiens) (UniProt P62508); experiment: ATG_ERRg_TRANS: Attagene TRANS-FACTORIAL HepG2 Assay for human Estrogen-Related Receptor gamma (ERRg) (AID 2282977; active means hit-call score of the fitted dose curve at least 0.9, where 1 is the maximum;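 further: hits increase reporter signal over DMSO so potencies reflect activators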); conditions: HepG2 Attagene TRANS reporter, ERRg transactivation
Summary of the method: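 Exogenous NR-Gal4 chimera activity was assessed in HepG2 cells bearing transfected GAL4-UAS reporters. After 24 h dosing, total RNA underwent RT-PCR, fluorescent primer extension and HpaI digestion before capillary electrophoresis, with gain of signal scored against DMSO.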

Measured: AC50

Cc1ccccc1O
inactive: [1] | [2] | [3] | [4] | [5] | [6] | [7] | [8] | [9] | [10] | [11] | [12]

C[C@]12CCC(=O)C=C1CC[C@@H]1[C@@H]2CC[C@@]2(C)[C@H]1CC[C@]2(C)O
active: [5] 21.6 µM | [9] 58.8 µM
inactive: [1] | [13] | [2] | [3] | [14] | [15] | [16] | [17] | [4] | [5] | [6] | [7] | [9] | [10] | [11] | [12]

Clc1ccc(C(c2ccccc2Cl)C(Cl)(Cl)Cl)cc1 (centres undefined)
active: [5] 120 µM | [6] 107 µM and 70.5 µM | [7] 111 µM | [10] 20.9 µM | [11] 21.3 µM | [12] 21 µM
inactive: [18] | [1] | [2] | [3] | [15] | [16] | [17] | [4] | [5] | [6] | [7] | [8] | [9]
